Laboratory results published in PubChem BioAssay (EPA / NIEHS).
Calls of active or inactive are those of the source. How the source made its calls: active means hit-call score of the fitted dose curve at least 0.9, where 1 is the maximum; inactive means score below 0.9.

Assays:
[1] = APR_HepG2_CellCycleArrest_24hr: Apredica 24-hour HepG2 Assay for Cell Cycle Arrest (AID 2282905); settings: imaging, actives raise or lower the signal;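 further: cell cycle arrest scored as ratio of 2N to 4N nuclear DNA content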
Outline: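 Compounds at 0.39–200 uM (0.5% DMSO) for 24 h, then fixed and Hoechst 33342 stained. Cell-cycle analysis of nuclear DNA content by high-content imaging, fitted bidirectionally versus DMSO.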

[2] = APR_HepG2_NuclearSize_24hr: Apredica 24-hour HepG2 Assay for Nuclear Size (AID 2282907); settings: high-content imaging, actives raise or lower the signal
Outline: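 HepG2 cells exposed 24 h to compounds at 0.39–200 uM (0.5% DMSO), fixed, Hoechst 33342 stained and imaged at 20x; nuclear diameter measured by automated image analysis, fitted bidirectionally against DMSO controls.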

[3] = APR_HepG2_CellLoss_24hr: Apredica 24-hour HepG2 Assay for Cell Loss (AID 2282908); settings: high-content imaging;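 on AC50: fit in both directions so a hit may be cell loss or gain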
Outline: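 HepG2 cells exposed 24 hr to 0.39–200 uM compound in duplicate at 0.5% v/v final DMSO. Cells fixed in 3.7% formaldehyde and Hoechst 33342-stained. Cell number came from nuclear imaging at 20x. Bidirectional fit versus DMSO.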

[4] = APR_HepG2_MitoticArrest_24hr: Apredica 24-hour HepG2 Assay for Mitotic Arrest (AID 2282910); settings: high-content imaging, actives raise or lower the signal
Outline: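 HepG2 human liver cells were exposed to compounds at 0.39–200 uM (10 concentrations, duplicate) in 0.5% v/v DMSO for 24 hr, then fixed and immunostained for phospho-histone H3 with Hoechst 33342. Mitotic arrest came from HCS fluorescent imaging, fitted bidirectionally against DMSO.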

[5] = APR_HepG2_MitoMembPot_24hr: Apredica 24-hour HepG2 Assay for Mitochondrial Membrane Potential (AID 2282911); settings: imaging, actives raise or lower the signal
Outline: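 HepG2 cells exposed 24 h to 0.39–200 uM compounds in duplicate, 0.5% v/v DMSO final. MitoTracker Red CMXRos 250 nM loaded 30 min before formaldehyde fixation; high-content imaging at 20x, bidirectional fit versus DMSO.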

[6] = APR_HepG2_MitoMass_24hr: Apredica 24-hour HepG2 Assay for Mitochondrial Mass (AID 2282912); settings: high-content imaging, actives raise or lower the signal
Outline: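 HepG2 cells exposed 24 hr to 0.39–200 uM compound, 0.5% v/v DMSO, in duplicate. Stained before fixation with 250 nM MitoTracker Red CMXRos for 30 min, then imaged at 20x with Hoechst nuclei. Fitted in both directions against DMSO.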

[7] = APR_HepG2_p53Act_24hr: Apredica 24-hour HepG2 Assay for p53 Activation (AID 2282913); settings: high-content imaging, actives raise or lower the signal;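 further: p53 protein immunofluorescence averaged per cell in HepG2 with Hoechst nuclei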
Outline: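 HepG2 cells exposed 24 h to compounds at 0.39–200 uM in duplicate, 0.5% v/v DMSO final; fixed, permeabilized, stained with anti-p53 antibody and Hoechst 33342; fluorescence imaging; bidirectional curve fit versus DMSO.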

[8] = APR_HepG2_CellCycleArrest_72hr: Apredica 72-hour HepG2 Assay for Cell Cycle Arrest (AID 2282914); settings: high-content imaging, actives raise or lower the signal
Outline: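 HepG2 cells exposed 72 h in duplicate to 0.39–200 uM compound, 0.5% DMSO final. Formaldehyde-fixed, Hoechst 33342-stained nuclei imaged at 20x, six fields per well; DNA content per valid cell quantified by cell-cycle image analysis, bidirectional fit versus DMSO.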

[9] = APR_HepG2_CellLoss_72hr: Apredica 72-hour HepG2 Assay for Cell Loss (AID 2282915); settings: high-content imaging
Outline: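 HepG2 cells were exposed for 72 hr to compounds at 0.39–200 uM (ten concentrations, duplicate) in 0.5% v/v final DMSO. Nuclei were stained with Hoechst 33342 after 3.7% formaldehyde fixation, imaged at 20x, and counted; fits bidirectional versus DMSO.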

[10] = APR_HepG2_P-H2AX_72hr: Apredica 72-hour HepG2 Assay for H2AX Phosphorylation (AID 2282916); settings: imaging, actives raise or lower the signal;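 further: phospho-histone H2A.x immunostain intensity per cell marking DNA damage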
Outline: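 HepG2 cells treated 72 h at 0.39–200 uM, 0.5% DMSO final, duplicates. Formaldehyde-fixed, Triton-permeabilised, immunostained for phospho-H2A.x with Hoechst; fluorescence imaged at 20x, bidirectional fit versus DMSO.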

[11] = APR_HepG2_MitoMembPot_72hr: Apredica 72-hour HepG2 Assay for Mitochondrial Membrane Potential (AID 2282917); settings: imaging, actives raise or lower the signal
Outline: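 HepG2 cells exposed 72 h to compounds at 0.39–200 uM (0.5% v/v DMSO, duplicates); MitoTracker Red CMXRos 250 nM loaded 30 min before 3.7% formaldehyde fixation, imaged by HCS fluorescence. Bidirectional fit versus DMSO.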

[12] = APR_HepG2_MitoticArrest_72hr: Apredica 72-hour HepG2 Assay for Mitotic Arrest (AID 2282918); settings: high-content imaging, actives raise or lower the signal
Outline: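 HepG2 cells treated 72 h at 0.39–200 uM, 0.5% DMSO final; formaldehyde-fixed, stained with Hoechst 33342 and phospho-histone H3 antibody, imaged by high-content fluorescence; bidirectional fit versus DMSO.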

[13] = APR_HepG2_MicrotubuleCSK_72hr: Apredica 72-hour HepG2 Assay for Microtubule CSK Stabilty (AID 2282919); settings: HepG2 microtubule cytoskeleton, high-content imaging, actives raise or lower the signal
Outline: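 HepG2 human liver cells were dosed for 72 h at ten concentrations from 0.39 to 200 uM in duplicate (0.5% v/v DMSO final). Fixed, permeabilized cells were immunostained for alpha-tubulin (Cy5) with a Hoechst counterstain and imaged at 20x.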

[14] = APR_HepG2_P-H2AX_24hr: Apredica 24-hour HepG2 Assay for H2AX Phosphorylation (AID 2282920); settings: high-content imaging, actives raise or lower the signal
Outline: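 HepG2 cells dosed 24 h at 0.39–200 uM (10 points, duplicate, 0.5% DMSO final). Formaldehyde-fixed and permeabilized, then immunostained for phospho-H2A.x with Hoechst. Fluorescence quantified by high-content imaging, fitted bidirectionally versus DMSO.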

[15] = APR_HepG2_StressKinase_72hr: Apredica 72-hour HepG2 Assay for Stress Kinase (AID 2282921); settings: HepG2 stress kinase (phospho-c-Jun) imaging, actives raise or lower the signal
Outline: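 HepG2 cells treated 72 hr with 0.39–200 uM compound, 0.5% v/v DMSO, duplicate wells. After formaldehyde fixation and Triton permeabilization, stained with anti-phospho-c-Jun (1:500) and Cy3 secondary, imaged at 20x. Fitted in both directions against DMSO.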

[16] = APR_HepG2_StressKinase_24hr: Apredica 24-hour HepG2 Assay for Stress Kinase (AID 2282922); settings: HepG2 stress kinase (phospho-c-Jun) imaging, actives raise or lower the signal
Outline: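 HepG2 cells exposed 24 hr to compound at 0.39–200 uM (10 concentrations, duplicate), 0.5% v/v DMSO final. Fixed in 3.7% formaldehyde, permeabilized with Triton X-100, immunolabeled for phospho-c-Jun with Hoechst 33342; HCS fluorescence imaging, bidirectional fit versus DMSO.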

[17] = APR_HepG2_p53Act_72hr: Apredica 72-hour HepG2 Assay for p53 Activation (AID 2282923); settings: high-content imaging, actives raise or lower the signal;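 further: average cellular p53 protein immunofluorescence intensity in HepG2 cells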
Outline: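 HepG2 cells exposed 72 h to 0.39–200 uM in 0.5% DMSO, duplicates. Fixed, permeabilized cells immunostained for p53 (Cy5) with Hoechst; imaged at 20x, fluorescence analyzed bidirectionally against DMSO.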

[18] = APR_HepG2_NuclearSize_72hr: Apredica 72-hour HepG2 Assay for Nuclear Size (AID 2282925); settings: high-content imaging, actives raise or lower the signal
Outline: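 HepG2 cells were exposed to compounds at ten concentrations from 0.39 to 200 uM (duplicate, 0.5% DMSO final) for 72 hr. After fixation in 3.7% formaldehyde, nuclei were stained with Hoechst 33342 (2 ug/mL) and imaged at 20x.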

[19] = APR_HepG2_MicrotubuleCSK_24hr: Apredica 24-hour HepG2 Assay for Microtubule CSK Stabilty (AID 2282909); settings: HepG2 microtubule cytoskeleton imaging, actives raise or lower the signal
Outline: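 HepG2 cells were treated 24 hr with compound at 0.39–200 uM in duplicate (0.5% DMSO final), then fixed and permeabilized. Alpha-tubulin immunofluorescence was imaged by high-content microscopy, with bidirectional fitting against DMSO and taxol as positive control.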

[20] = APR_HepG2_MitoMass_72hr: Apredica 72-hour HepG2 Assay for Mitochondrial Mass (AID 2282924); settings: high-content imaging, actives raise or lower the signal;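 further: MitoTracker Red CMXRos stain intensity per cell imaged as mitochondrial mass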
Outline: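 HepG2 cells were exposed for 72 hr to compounds at 0.39–200 uM (ten concentrations, duplicate, 0.5% v/v DMSO final). Live cells were stained with 250 nM MitoTracker Red CMXRos for 30 min, then fixed in 3.7% formaldehyde and imaged by HCS fluorescence.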

Measured: AC50

CC(=O)OCCC(C)C
inactive: [1] | [2] | [3] | [4] | [5] | [6] | [7] | [8] | [9] | [10] | [11] | [12] | [13] | [14] | [15] | [16] | [17] | [18]

CC[C@H](C)C(=O)O[C@H]1C[C@@H](C)C=C2C=C[C@H](C)[C@H](CC[C@@H]3C[C@@H](O)CC(=O)O3)[C@H]21
active: [3] 82 µM | [4] 28.9 µM | [5] 48.8 µM | [6] 5.52 µM | [9] 31.1 µM | [12] 4.53 µM | [14] 2.46 µM | [17] 3.64 µM
inactive: [1] | [2] | [19] | [7] | [8] | [13] | [16] | [18]

CCOCCO
inactive: [1] | [2] | [3] | [4] | [5] | [6] | [7] | [8] | [9] | [10] | [11] | [12] | [13] | [14] | [16] | [17] | [20] | [18]

Cn1cnc([N+](=O)[O-])c1Sc1ncnc2nc[nH]c12
inactive: [1] | [2] | [3] | [19] | [4] | [5] | [6] | [7] | [8] | [12] | [13] | [14] | [16] | [17] | [20] | [18]
active: [9] 44.8 µM

Oc1ccc2c(c1)-c1ccccc1C2
active: [3] 100 µM | [4] 116 µM | [6] 111 µM | [7] 100 µM | [8] 124 µM | [9] 86.1 µM | [11] 106 µM | [12] 80.3 µM | [14] 117 µM | [17] 47.7 µM
inactive: [1] | [2] | [19] | [5] | [13] | [16] | [20] | [18]

CC[C@H]1CC[C@H](NCc2cc3c(cc2OC)[C@H]2C[C@H]2C(=O)N3C)[C@H](c2ccccc2)N1
inactive: [1] | [2] | [3] | [4] | [5] | [6] | [7] | [8] | [10] | [11] | [12] | [13] | [14] | [15] | [16] | [17] | [18]
active: [9] 72.5 µM

CN(C)c1ccc(N=NS(=O)(=O)O)cc1
active: [1] 86.9 µM | [8] 54.3 µM | [9] 71.7 µM | [17] 57 µM
inactive: [2] | [3] | [19] | [4] | [5] | [6] | [7] | [11] | [12] | [13] | [14] | [15] | [16] | [18]
